# KLK7 zymogen act – proKLK7 (human) activation, primary screen | P49862 | purified proKLK7, EDANS-DABCYL substrate fluorescence; 100% is mature enzyme control, 0% vehicle | activation, % at 7 µM | 370,000 compounds, 0.9% hits | AID 652039;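 active = activation above the mean of all tested compounds plus 3 SD, computed per campaign excluding outliers beyond control limits, cut at about 13% in these data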
# ADAM10 inh – inhibitors of human ADAM10 | O14672 | recombinant ADAM10, EDANS/DABCYL FRET peptide cleavage, 3 h | inhibition, % at 7 µM | 370,000 compounds, 0.62% hits;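 active = inhibition above a per-campaign cutoff equal to the mean of compounds falling between control-based bounds plus 3 SD, cut at about 20% in these data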;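 note: 0% = DMSO wells while the 100% control is not disclosed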
# ADAM17 inh – ADAM17 inhibition, QFRET primary screen; recombinant ADAM17, EDANS/DABCYL FRET peptide cleavage; inhibition, % at 6.95 µM; 370,000 compounds, 0.83% hits; AID 720648;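 active = inhibition above the mean of compounds lying between control limits plus 3 SD, set per campaign, cut at about 8.5% in these data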;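 note: 0% = DMSO-only wells as the low control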
# NRP1-CendR mod – NRP-1/CendR interaction modulation. 360,000 compounds, 0.85% hits. FAM-RPARPAR peptide binding to NRP-1, fluorescence polarization. AID 602438. inhibition, % at 25 µM;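 active = inhibition or corrected inhibition above about 18%, plus a signal ratio from 0.5 to 1.5, limit read from the data, passing the limit was not always enough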
# sPLA2-III inh – Inhibits HGIII-sPLA2 liposome hydrolysis, primary screen; Q9NZ20; QFRET BODIPY PC-A2 liposome hydrolysis, fluorescence; inhibition, % at 12.2 µM; 370,000 compounds, 0.56% hits; AID 743126;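 active = inhibition above mean plus 3 SD of compounds lying within the high and low control bounds, cut at about 19% in these data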;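 note: 0% = median of test compound wells and 100% = no enzyme DMSO wells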
# Target sequence (Q9NZ20 whole entry, looked up): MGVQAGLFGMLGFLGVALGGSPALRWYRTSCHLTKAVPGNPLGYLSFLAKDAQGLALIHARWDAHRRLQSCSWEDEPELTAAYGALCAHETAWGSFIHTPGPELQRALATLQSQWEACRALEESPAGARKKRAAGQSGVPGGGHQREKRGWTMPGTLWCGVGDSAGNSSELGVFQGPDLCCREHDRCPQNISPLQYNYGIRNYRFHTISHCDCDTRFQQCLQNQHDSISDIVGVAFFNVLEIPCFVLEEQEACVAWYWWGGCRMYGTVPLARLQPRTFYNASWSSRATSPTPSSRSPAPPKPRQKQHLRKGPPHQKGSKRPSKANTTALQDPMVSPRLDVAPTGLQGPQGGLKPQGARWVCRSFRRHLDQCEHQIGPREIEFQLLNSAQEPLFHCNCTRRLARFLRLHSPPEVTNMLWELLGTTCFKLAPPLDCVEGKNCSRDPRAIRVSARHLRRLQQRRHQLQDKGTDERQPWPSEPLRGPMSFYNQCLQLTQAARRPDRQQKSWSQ
# KLK7 act conf – confirmation of human kallikrein-7 zymogen activators; shares compounds with KLK7 zymogen act; purified proKLK7, EDANS-DABCYL substrate fluorescence; scaled: vehicle 0, mature enzyme 100; activation, % at 7 µM; 3,200 compounds, 68% hits; AID 686949;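 active = activation, as change over the incubation, above the mean of all tested compounds plus 3 SD, cut at about 13% in these data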
# EDANS-DABCYL int – fluorescence interference counter-screen for KLK7 activators; shares compounds with KLK7 zymogen act; EDANS-DABCYL substrate fluorescence interference, no enzyme, 4 h; solvent 0%, active enzyme control 100%; activation, % at 7 µM; 3,200 compounds, 80% hits; AID 686952;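 active = activation above the all-compound mean plus 3 SD, ignoring values outside control-based bounds, cut at about 4.8% in these data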;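 note: value is the 4 h activation minus the activation read at time zero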
# Numbers without * were called inactive; i = inactive; x = no result shown. Shown are actives, neighbours in structure and some others; about 3.4% of the full set was active somewhere.
SMILES,KLK7 zymogen act,ADAM10 inh,ADAM17 inh,NRP1-CendR mod,sPLA2-III inh,KLK7 act conf,EDANS-DABCYL int
CC1CCCC(C)N1CCCNC(=O)c1cc2c(s1)-c1ccccc1OC2 (stereo not given),69*,i,i,9,2,62*,63*
COc1cc2sc(-c3ccc(S(C)(=O)=O)cc3)c(C(=O)NCc3ccc(C)o3)c2cc1OC,14*,i,-186,-1,-3,23*,31*
CN(Cc1cnc2nc(N)nc(N)c2n1)c1ccc(C(=O)N[C@@H](CCC(=O)O)C(=O)O)cc1,18*,i,-411,-65,1,-9,-13
CCCOC(=O)c1c(N)sc2c1CCC2,3,-9,-4,-17,-6,x,x
COc1ccc(CCNC(=O)CN2c3cccc4cccc(c34)S2(=O)=O)cc1,2,-158,-45,12,-1,x,x
COc1ccccc1-c1coc2c(CN3CCCC(C)C3)c(O)ccc2c1=O (stereo not given),40*,i,i,0,1,65*,62*
N#Cc1cc2c(=O)n3ccccc3nc2n(Cc2ccco2)c1=NC(=O)c1ccco1,0,i,i,-39,-1,x,x
O=C(NCC1CCCO1)c1cc(-c2ccco2)nc2ccccc12 (stereo not given),59*,-470,-165,9,0,67*,68*
CCCN1CCN(CCCNC(=O)c2cc3c(s2)-c2c(C)cccc2OC3)CC1,42*,i,i,4,-4,63*,71*
COc1cc(CN(CC2CCCO2)C(=O)c2ccco2)cc(OC)c1OC (stereo not given),1,0,-4,16,7,x,x
Cc1ccc(/C=C/c2nc3ccccc3[nH]2)o1,21*,-158,-55,-59,-5,31*,30*
CCN(CC)S(=O)(=O)c1ccc(NC(=O)c2ccc(NS(C)(=O)=O)cc2)cc1,0,-4,-5,3,-9,x,x
Nc1nc2ncccc2cc1C(=O)NC1CCCCC1,24*,i,-473,4,-1,20*,25*
COc1ccc(CCN(C)C(=O)c2oc3ccccc3c2C)cc1OC,0,-3,-3,2,4,x,x
CCOc1ccc(C=NNC(=O)c2cc(-c3ccc(Cl)cc3)n[nH]2)cc1,-4,-4,-3,x,3,x,x
CC(OC(=O)c1ccccc1NCCO)C(=O)NCC(=O)Nc1ccc(F)c(F)c1F (stereo not given),25*,i,i,13,-6,83*,74*
O=C(N[C@H](Cc1ccccc1)C(=O)NCc1ccc(OC(F)(F)F)cc1)[C@H]1O[C@@H](n2ccc(=O)[nH]c2=O)[C@H](O)[C@@H]1O,1,-5,-3,x,6,x,x
Cc1ccc(C)c(NC(=O)C2CCCN2S(=O)(=O)c2cccc3cccnc23)c1 (stereo not given),0,6,2,x,-2,x,x
CCN1C(=O)c2cccc3c(S(=O)(=O)NC(Cc4ccccc4)C(=O)O)ccc1c23 (stereo not given),51*,-443,-169,-2,-1,66*,67*
CC[C@]12c3[nH]c4cc(-c5ccco5)ccc4c3CCN1C(=O)[C@@H](CC(=O)NCCCOC)C[C@@H]2C(=O)N1CCN(C(=O)c2ccco2)CC1,137*,i,-202,-14,-9,103*,124*
O=c1cc(CN2CCN(c3ccccc3)CC2)nc2scc(-c3ccccc3)n12,1,1,-4,5,-5,x,x
CS(=O)(=O)NN1C(=O)c2ccccc2NC1c1cccc(O)c1 (stereo not given),63*,i,-283,-6,4,17*,19*
C[C@H]1CCCN1c1ccc2c(c1)O[C@H]1CCN(C1)S2(=O)=O,0,-6,-4,x,5,x,x
NNC(=O)C1CCN(S(=O)(=O)c2ccc(Cl)cc2)CC1,0,6,0,-1,-6,x,x
Clc1ccc2nc(N3CCNCC3)nc(-c3ccccc3)c2c1,16*,-491,-127,1,15,-6,-9
CCC1(O)C(=O)OCc2c1cc1n(c2=O)Cc2cc3cc(O)ccc3nc2-1 (stereo not given),64*,i,-219,45*,-44,74*,77*
N#CC(Sc1ccccn1)c1ccc(Cl)cc1 (stereo not given),16*,-120,-40,3,-3,10,12*
CC1(C)CC(=O)C2=C(C1)N(CCN1CCOCC1)C1=C(C(=O)CC(C)(C)C1)C2c1cccc(F)c1,34*,i,-304,4,-1,23*,20*

# High-throughput results deposited in PubChem by several laboratories.
